Assay [1] is described as follows: NCI Yeast Anticancer Drug Screen. Data for the rad50 strain (AID 155).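 Note: 0% = growth of vehicle-only cultures of the same strain.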 As to conditions: S. cerevisiae rad50 strain growth inhibition; at 50.0 µM; stronger effect = higher value. The procedure, abridged:
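DNA repair mutant yeast, compound exposure, growth read-out; inhibition is taken relative to vehicle.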

Assay [2] can be described thus: NCI Yeast Anticancer Drug Screen. Data for the mec2-1 strain (AID 157). As to conditions: S. cerevisiae mec2-1 strain, at 50.0 µM, stronger effect = higher value. In outline: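 Mutant yeast (mec2-1) grown with compound; growth inhibition relative to vehicle control reported.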
Assay [3] is described as follows: NCI Yeast Anticancer Drug Screen. Data for the sgs1 mgt1 strain (AID 161).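 Note: 0% = growth of cultures given vehicle only.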 As to conditions: S. cerevisiae sgs1 mgt1 strain, at 50.0 µM, stronger effect = higher value. The procedure, abridged:
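Compounds are added to genetically altered yeast, and growth is compared with cultures given vehicle alone to give percent inhibition.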

Assay [4] in a line: NCI Yeast Anticancer Drug Screen. Data for the cln2 rad14 strain (AID 165).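 Note: 0% = growth equal to vehicle treated cultures.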 Particulars: S. cerevisiae cln2 rad14 strain, at 50.0 µM, stronger effect = higher value. The procedure, abridged:
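Readout is yeast growth inhibition versus vehicle-treated controls, using a strain with cln2 and rad14 alterations exposed to compound.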

A short description of assay [5]: NCI Yeast Anticancer Drug Screen. Data for the bub3 strain (AID 167). Particulars: S. cerevisiae bub3 mutant strain, at 50.0 µM, stronger effect = higher value. In outline:
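In this screen, a yeast mutant lacking normal mitotic checkpoint function is challenged with compound. Relative growth versus vehicle gives the inhibition value.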

A short description of assay [6]: NCI Yeast Anticancer Drug Screen. Data for the mlh1 rad18 strain (AID 175). Particulars: S. cerevisiae mlh1 rad18 strain growth inhibition; at 50.0 µM; stronger effect = higher value. In outline: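 Genetically defined yeast (DNA repair-deficient) exposed to compounds; growth inhibition determined relative to vehicle.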

Compounds without any hit were thinned out: in the full panel of roughly 79,000, 15% have a hit. Values without a mark were called inactive. The source made the active and inactive calls. Cut-off read from the data, not from the text of the source: active = growth inhibition above about 70%; inactive = the rest.

For `CN(C)CCNC(=O)Cn1cnc2cccc([N+](=O)[O-])c2c1=O`, the growth inhibition is 34.5% in assay [1]; 17% in assay [2]; 4.85% in assay [3]; 20.6% in assay [4]; 20.9% in assay [5]; -34.6% in assay [6].

For the compound `CCCC(=O)OCC1OC(n2cc(F)c(=O)[nH]c2=O)C(F)C1OC(=O)CCC` (stereo not drawn), the growth inhibition was -1.45% in assay [1]; 15.1% in assay [2]; -5.8% in assay [3]; -13.9% in assay [4]; -2.6% in assay [5]; -7.25% in assay [6].

Regarding `Cc1cc[n+](C)c(-c2ccccc2)c1`, the growth inhibition in assay [1] is 5.65%; in assay [2], -2.25%; in assay [3], 7%; in assay [4] it was 21.2%; in assay [5], 5.9%; in assay [6] it was 11.6%.

For the compound `CN(C)CC(CCC(=O)c1ccccc1)C(=O)c1ccccc1` (stereo not drawn), the growth inhibition in assay [1] was 8.05%; in assay [2], 15.8%; in assay [3], 26.2%; in assay [4] it was -45.8%; in assay [5], 14.2%; in assay [6] it was 5.5%.

With `O=[N+]([O-])c1ccn(O)c(=Nc2ccccc2)c1`, the growth inhibition in assay [1] was 1.7%; in assay [2] it was 11.2%; in assay [3], 5.45%; in assay [4], -32.5%; in assay [5], -14.9%; in assay [6], 20.4%.

For the compound `O=C(O)C(Cc1ccsc1)C(=O)O`, the growth inhibition was -10.1% in assay [1]; 1.1% in assay [2]; -6.6% in assay [3]; -17% in assay [4]; -6.45% in assay [5]; 12.4% in assay [6].

On to `c1ccc2cc(C3OCCCO3)ccc2c1`, for which the growth inhibition in assay [1] was 19.4%; in assay [2] it was 10.2%; in assay [3] it was -2.05%; in assay [4] it was -62.9%; in assay [5], -2.45%; in assay [6], 4.2%.

Consider `N#CC1(N=Cc2ccc3c(c2)OCO3)c2ccccc2-c2ccccc21`, for which the growth inhibition in assay [1] was 15.2%; in assay [2], 6.85%; in assay [3] it was 5.8%; in assay [4], -9.35%; in assay [5] it was 8.55%; in assay [6] it was 4.95%.

Consider `OCC(O)COCCCCCCCCCCCCCC1C=CCC1` (stereo not drawn), for which the growth inhibition in assay [1] is -35.8%; in assay [2] it was -43.5%; in assay [3] it was -35%; in assay [4], -4.3%; in assay [5], -23.5%; in assay [6], -30.7%.

As for `COC(=O)C1=NC(=S)N=C(C(=O)OC)C1(C)C(=O)c1ccccc1`, the growth inhibition in assay [1] is 4.3%; in assay [2], -6.95%; in assay [3], -12.4%; in assay [4], 0.8%; in assay [5] it was 3.75%; in assay [6] it was 18.4%.

On to `COc1cc2c(oc(=O)c3c4occc4cc(OC)c23)c2cccc(OCc3ccccc3)c12`, for which the growth inhibition in assay [1] was 2%; in assay [2], 14.9%; in assay [3], -11.8%; in assay [4], 8.35%; in assay [5], -20.9%; in assay [6], 3.85%.

Consider `Cc1cc(Cl)ccc1NC(=O)C1C(=O)N(c2ccc(Cl)cc2C)C(=O)/C1=N\NC(N)=O` (stereo not drawn), for which the growth inhibition in assay [1] was 7.65%; in assay [2], -24.4%; in assay [3] it was 14.4%; in assay [4] it was 6.1%; in assay [5] it was -6.45%; in assay [6], 5.7%.

For the compound `[Mn+2].[NH-]CC(=O)NC(Cc1ccccc1)C(=O)O.[NH-]CC(=O)NC(Cc1ccccc1)C(=O)O` (stereo not drawn), the growth inhibition was -15.5% in assay [1]; -11.3% in assay [2]; -10.7% in assay [3]; -34.2% in assay [4]; 4.05% in assay [5]; -8% in assay [6].

As to `COc1cccc(C2CC(c3cc(OC)c(OC)c(OC)c3)CC(c3cccc(OC)c3)N2)c1` (stereo not drawn), the growth inhibition was -5.4% in assay [1]; 1.45% in assay [2]; 15.2% in assay [3]; 16.4% in assay [4]; 19.6% in assay [5]; 5.7% in assay [6].

On to `Oc1c(Br)cc(Br)cc1/C=N/c1nc(-c2ccccc2)cs1`, for which the growth inhibition was 98.5% (active) in assay [1]; 92.1% (active) in assay [2]; 99% (active) in assay [3]; 92.5% (active) in assay [4]; 97.4% (active) in assay [5]; 99% (active) in assay [6].

Consider `CCOC(=O)CCCCCCC(=O)OCC`, for which the growth inhibition is 19.1% in assay [1]; 5.35% in assay [2]; 5.05% in assay [3]; 1.95% in assay [4]; 1.1% in assay [5]; 23.4% in assay [6].

Consider `O=C1/C(=C/c2ccc(O)cc2)CCc2ccc([N+](=O)[O-])cc21`, for which the growth inhibition is -10.3% in assay [1]; -1.15% in assay [2]; 9.45% in assay [3]; 13.8% in assay [4]; -0.8% in assay [5]; -55.4% in assay [6].

With `Cc1n[nH]c(=O)n1-c1cccnc1`, the growth inhibition is -0.7% in assay [1]; 1.5% in assay [2]; -9% in assay [3]; -12.3% in assay [4]; 3.55% in assay [5]; 3.6% in assay [6].

Values taken from PubChem BioAssay (NCI).
